Assay results reported in PubChem BioAssay (NCATS).
Inconclusive results are not listed. Active and inactive are the calls of the source. Calls follow the shape of the dose curve; as a rule, active = well fitted curve in the direction sought with a large enough effect; inconclusive = small, poorly fitted or top-dose-only effect, or another doubt; inactive = no such curve, though single readings can be large; an effect the other way counts as inactive or inconclusive.

Assays:
[1] = MultiTox-Fluor Cytotoxicity Assay - LYMP1-001 - Dead Cells (AID 946)
Method in brief: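 AC50 from Hill fit of concentration-response; data normalized to DMSO (basal) and 15 uM tetraoctylammonium bromide (100%). LYMP1-001 lymphoblastoid cells, 2500/well, 16 hr compound at 37 C; dead-cell protease fluorescence, Ex/Em 485/520.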

[2] = MultiTox-Fluor Cytotoxicity Assay - LYMP1-001 - Live Cells (AID 947)
[3] = Cell Viability - LYMP1-002 - Assay at 16 hr (AID 948)
Method in brief: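 In this qHTS, lymphoblastoid LYMP1-002 cells (human) receive compounds for 16 hr at 37 C. Viability is taken from CellTiter-Glo ATP luminescence, and AC50 derives from standard Hill fits.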

[4] = MultiTox-Fluor Cytotoxicity Assay - LYMP1-002 - Live Cells (AID 955)
Method in brief: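 Human lymphoblastoid LYMP1-002 cells, 2500/well in complete medium, rested 5 hr at 37 C, then exposed to compounds for 16 hr at 37 C. Live-cell protease cleavage of GF-AFC read by fluorescence (Ex/Em 405/510) after 60 min at room temperature; AC50 from Hill fits.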

[5] = MultiTox-Fluor Cytotoxicity Assay - LYMP1-002 - Dead Cells (AID 960); also: nearly all actives have a fitted effect of over 60% in size
Method in brief: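 Human lymphoblastoid cells (LYMP1-002), 2500/well in complete medium, were exposed to compounds for 16 hr at 37 C. Dead-cell protease activity was read as bis-AAF-R110 fluorescence (Ex/Em 485/520), normalized to DMSO and 15 uM tetraoctylammonium bromide; AC50 from Hill fits.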

[6] = MultiTox-Fluor Cytotoxicity Assay - LYMP1-003 - Dead Cells (AID 961); also: nearly all actives have a fitted effect of over 70% in size
Method in brief: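 Human lymphoblastoid LYMP1-003 cells (2500/well) were treated with compounds for 16 hr at 37 C in complete medium. Dead-cell protease release was read by bis-AAF-R110 fluorescence (Ex/Em 485/520). AC50 came from Hill fits, normalized to DMSO and 15 uM tetraoctylammonium bromide.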

[7] = MultiTox-Fluor Cytotoxicity Assay - LYMP1-003 - Live Cells (AID 962);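 also: cytotoxic hits lower the live-cell protease signal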
Method in brief: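 LYMP1-003 human lymphoblastoid cells (2500/well) in complete medium were preincubated 5 hr at 37 C, then exposed to compounds for 16 hr at 37 C. Live-cell protease cleavage of GF-AFC read by fluorescence (Ex/Em 405/510); AC50 from Hill fits.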

[8] = Cell Viability - LYMP1-003 - Assay at 24 hr (AID 963)
Method in brief: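 Human lymphoblastoid LYMP1-003 cells (2500/well) were rested 5 hr at 37 C, then exposed to compounds in complete medium for 24 hr at 37 C. Cellular ATP was quantified by CellTiter-Glo luminescence, and AC50 values came from Hill fits of concentration-response data.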

[9] = Cell Viability - LYMP1-003 - Assay at 40 hr (AID 964); also: series mostly up to about 92 µM; nearly all actives have a fitted effect of over 60% in size
Method in brief: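 Human lymphoblastoid LYMP1-003 cells, 2500/well in complete medium, rested 5 hr at 37 C, then exposed to compounds for 40 hr at 37 C. Viability read as intracellular ATP by CellTiter-Glo luminescence; AC50 from Hill fits of concentration-response data.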

[10] = Cell Viability - LYMP2-003 (AID 965);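 also: cells exposed to compounds for 24 h before reading; nearly all actives have a fitted effect of over 50% in size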
Method in brief: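 qHTS, human lymphoblastoid line, 2500 cells/well, complete medium. 24 h drug, 37 C. ATP-based luminescent readout; Hill-fit AC50.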

[11] = Cell Viability - LYMP2-004 (AID 966); also: nearly all actives have a fitted effect of over 65% in size
Method in brief: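 Human lymphoblastoid cells (2500/well) in complete medium were treated with compounds for 24 hr at 37 C, then intracellular ATP was measured by CellTiter-Glo luminescence. AC50 values came from Hill-equation fits of concentration-response data.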

[12] = Cell Viability - LYMP2-005 (AID 967); also: series mostly up to about 92 µM
Method in brief: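 Luciferase-based ATP quantitation served as the viability measure in human lymphoblastoid LYMP2-005 cells exposed to test compounds for 24 h at 37 C in complete culture medium. Potency (AC50) was obtained by fitting concentration-response curves with the Hill equation.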

[13] = Cell Viability - LYMP2-009 (AID 968); also: series mostly up to about 92 µM; nearly all actives have a fitted effect of over 55% in size
[14] = Cell Viability - LYMP2-011 (AID 969); also: nearly all actives have a fitted effect of over 60% in size
Method in brief: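 Human lymphoblastoid cells (2500/well) were plated in complete medium, preincubated 5 hr at 37 C, then exposed to compounds for 24 hr at 37 C. Intracellular ATP was read by CellTiter-Glo luminescence, and AC50 came from Hill-equation concentration-response fits.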

[15] = Cell Viability - LYMP2-013 (AID 970); also: series mostly up to about 92 µM; nearly all actives have a fitted effect of over 55% in size
Method in brief: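 Human lymphoblastoid cells, 2500/well, were preincubated 5 hr at 37 C, then treated with compounds for 24 hr at 37 C in complete medium. Intracellular ATP was read by CellTiter-Glo luminescence; AC50 from Hill-equation fits of concentration-response data.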

[16] = Cell Viability - LYMP2-015 (AID 971); also: nearly all actives have a fitted effect of over 55% in size
Method in brief: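 Human lymphoblastoid cells (2500/well) in complete medium were preincubated 5 hr at 37 C, then compound-treated 24 hr at 37 C. Intracellular ATP was read by CellTiter-Glo luminescence after 30 min at room temperature; AC50 came from Hill-equation concentration-response fits.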

[17] = Cell Viability - LYMP2-017 (AID 972); also: series mostly up to about 92 µM; nearly all actives have a fitted effect of over 55% in size
Method in brief: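 Human lymphoblastoid cells (2500/well) were seeded in complete medium, held 5 hr at 37 C, then exposed to compounds for 24 hr at 37 C. Intracellular ATP was read by CellTiter-Glo luminescence after 30 min at room temperature, with AC50 values from Hill-equation fits.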

[18] = Cell Viability - LYMP2-019 (AID 973); also: nearly all actives have a fitted effect of over 55% in size
Method in brief: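 Human lymphoblastoid cells were seeded at 2500 cells/well, preincubated 5 hr at 37 C, then exposed to compounds for 24 hr at 37 C in complete medium. Intracellular ATP was measured by CellTiter-Glo luminescence; AC50 from Hill fits.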

[19] = Cell Viability - LYMP2-021 (AID 974)
Method in brief: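 Human lymphoblastoid cells (2500/well) were preincubated 5 hr at 37 C, then exposed to compounds for 24 hr at 37 C in complete medium. Intracellular ATP was read by CellTiter-Glo luminescence; AC50 came from Hill-equation fits of concentration-response data.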

[20] = Cell Viability - LYMP2-023 (AID 975)
Method in brief: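 Human lymphoblastoid cells (2500/well) were preincubated 5 hr at 37 C, then exposed to compounds for 24 hr at 37 C in complete medium. Cellular ATP was read by CellTiter-Glo luminescence, and AC50 came from Hill-equation fits.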

Measured: Potency

CCCCCCO
inactive: all assays above

C[C@@H]1O[C@@H](O[C@@H]2[C@@H](O)[C@H](OCCc3ccc(O)c(O)c3)O[C@H](CO[C@@H]3O[C@H](CO)[C@@H](O)[C@H](O)[C@H]3O)[C@H]2OC(=O)/C=C/c2ccc(O)c(O)c2)[C@H](O)[C@H](O)[C@H]1O
inactive: all assays above

CC=O
inactive: all assays above

Nc1cccc(N)c1
inactive: all assays above

CC#N
inactive: all assays above

CCC=O
inactive: all assays above

COC(=O)CS
inactive: all assays above

Oc1c(Cl)ccc(Cl)c1Cl
inactive: all assays above

Cc1ccco1
inactive: all assays above

CN(C)c1cccc(O)c1
inactive: all assays above

Cc1cccc(C(=O)O)c1[N+](=O)[O-]
not listed: [19]
inactive: all other assays above

C=C(C)C(=O)OC
inactive: all assays above

NC(N)=S
inactive: all assays above

COc1cccc(N)c1
inactive: all assays above

Cc1nc2ccc(Cl)cc2[nH]1
inactive: all assays above

ICCc1ccccc1
inactive: all assays above

Cc1ccc(S(=O)(=O)NC2CCCCC2)cc1
inactive: all assays above

Fc1ccccc1
inactive: all assays above

C=C(C)OC(C)=O
inactive: all assays above

FB(F)F
inactive: all assays above

CCOCCOCC
inactive: all assays above

Cc1cccc(C)c1O
inactive: all assays above

O=C1NC(=O)c2cc([N+](=O)[O-])ccc21
inactive: all assays above

C=CCCC
inactive: all assays above

CC1CCCO1 (centres undefined)
inactive: all assays above

Cc1cccc([N+](=O)[O-])c1C(=O)O
inactive: all assays above

C1CCC2OC2C1 (centres undefined)
inactive: all assays above

CCCCOCCOCCOCCCC
inactive: all assays above

Cc1ccc(CO)cc1
inactive: all assays above

CC(C)CO
inactive: all assays above

OC(CCl)CCl
inactive: all assays above
